The nature of assay [1]: qHTS of pediatric cancer cell lines to identify multiple opportunities for drug repurposing: Confirmatory screen for BT-12 cells (AID 1347112). Also: nearly all actives have a fitted effect of over 55% in size. Also: potency is read from the fitted curve at half-maximal effect. Put shortly: (§1)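 Cells (500-1,000/well) in growth media were settled 5 h at 37 degrees C, then given compounds for 48 h. Viability was read as CellTiter-Glo luminescence. Primary runs used MIPE at 11 points (0.78 nM-46 µM) and NPC at 8 points (0.59 nM-46 µM); follow-ups used 11 points.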
For orientation: In qHTS, concentration-response curves come from the screen itself.

A short description of assay [2]: qHTS of pediatric cancer cell lines to identify multiple opportunities for drug repurposing: Confirmatory screen for LAN-5 cells (AID 1347113). Also: nearly all actives have a fitted effect of over 65% in size. Also: potency is read from the fitted curve at half-maximal effect. Put shortly:
as §1

The nature of assay [3]: qHTS of pediatric cancer cell lines to identify multiple opportunities for drug repurposing: Confirmatory screen for DAOY cells (AID 1347114). Also: nearly all actives have a fitted effect of over 65% in size. Also: potency is read from the fitted curve at half-maximal effect. The method in brief: (§2)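 Viability measured as metabolically active cells via CellTiter-Glo luminescence following 48 hours of compound exposure, 11-point dilutions in confirmatory testing. 500-1,000 cells/well plated 5 hours before dosing; controls were DMSO and 2.3 µM bortezomib.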

Assay [4] is described as follows: qHTS of pediatric cancer cell lines to identify multiple opportunities for drug repurposing: Confirmatory screen for SJ-GBM2 cells (AID 1347116). Also: nearly all actives have a fitted effect of over 60% in size. Also: potency is read from the fitted curve at half-maximal effect. The method in brief: as §2
Assay [5] in a line: qHTS of pediatric cancer cell lines to identify multiple opportunities for drug repurposing: Confirmatory screen for BT-37 cells (AID 1347117). Also: nearly all actives have a fitted effect of over 55% in size. Also: potency is read from the fitted curve at half-maximal effect. To be noted: BT-37 pediatric cancer cells, viability; activity change, negative = cytotoxic: at 45.9 µM (top of the series). The method in brief:
as §1

Assay [6] can be described thus: qHTS of pediatric cancer cell lines to identify multiple opportunities for drug repurposing: Confirmatory screen for TC32 cells (AID 1347118).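 Also: cells exposed to compound for 48 h before the read; nearly all actives have a fitted effect of over 65% in size.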 Also: potency is read from the fitted curve at half-maximal effect. The method in brief:
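Luminescent CellTiter-Glo read-out of metabolically active TC32 cells after 48 h compound exposure. Primary: MIPE 11-point, 0.78 nM–46 µM; NPC 8-point, 0.59 nM–46 µM. Confirmatory: 11-point dilutions.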

Assay [7] is described as follows: qHTS of pediatric cancer cell lines to identify multiple opportunities for drug repurposing: Confirmatory screen for MG 63 (6-TG R) cells (AID 1347119). Also: nearly all actives have a fitted effect of over 55% in size. Also: potency is read from the fitted curve at half-maximal effect. The method in brief:
as §1

A short description of assay [8]: qHTS of pediatric cancer cell lines to identify multiple opportunities for drug repurposing: Confirmatory screen for control Hh wild type fibroblast cells (AID 1347121). Also: nearly all actives have a fitted effect of over 70% in size. Also: potency is read from the fitted curve at half-maximal effect. Put shortly: as §1
A short description of assay [9]: qHTS of pediatric cancer cell lines to identify multiple opportunities for drug repurposing: Confirmatory screen for U-2 OS cells (AID 1347122). Also: nearly all actives have a fitted effect of over 65% in size. Also: potency is read from the fitted curve at half-maximal effect. Put shortly:
as §1

A short description of assay [10]: qHTS of pediatric cancer cell lines to identify multiple opportunities for drug repurposing: Confirmatory screen for Rh41 cells (AID 1347123). Also: nearly all actives have a fitted effect of over 60% in size. Also: potency is read from the fitted curve at half-maximal effect. The method in brief:
as §1

Assay [11] in a line: qHTS of pediatric cancer cell lines to identify multiple opportunities for drug repurposing: Confirmatory screen for RD cells (AID 1347124). Also: potency is read from the fitted curve at half-maximal effect. The method in brief: as §1
Assay [12] is described as follows: qHTS of pediatric cancer cell lines to identify multiple opportunities for drug repurposing: Confirmatory screen for Rh18 cells (AID 1347125). Also: nearly all actives have a fitted effect of over 55% in size. Also: potency is read from the fitted curve at half-maximal effect. Put shortly: as §1
Assay [13] in a line: qHTS of pediatric cancer cell lines to identify multiple opportunities for drug repurposing: Confirmatory screen for Rh30 cells (AID 1347126). Put shortly: as §1
The nature of assay [14]: qHTS of pediatric cancer cell lines to identify multiple opportunities for drug repurposing: Confirmatory screen for Saos-2 cells (AID 1347127). Also: nearly all actives have a fitted effect of over 60% in size. Also: potency is read from the fitted curve at half-maximal effect. The method in brief:
as §1

Assay [15] in a line: qHTS of pediatric cancer cell lines to identify multiple opportunities for drug repurposing: Confirmatory screen for OHS-50 cells (AID 1347128). Also: potency is read from the fitted curve at half-maximal effect. The method in brief:
as §1

The nature of assay [16]: qHTS of pediatric cancer cell lines to identify multiple opportunities for drug repurposing: Confirmatory screen for SK-N-SH cells (AID 1347129).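 Also: cells exposed to compound for 48 h before viability read; nearly all actives have a fitted effect of over 60% in size.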 Also: potency is read from the fitted curve at half-maximal effect. The method in brief:
as §1

A short description of assay [17]: qHTS of pediatric cancer cell lines to identify multiple opportunities for drug repurposing: Confirmatory screen for NB-EBc1 cells (AID 1347115).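 Also: cells exposed to compound for 48 h before the viability read; nearly all actives have a fitted effect of over 45% in size.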 The method in brief:
as §1

Results filed as inconclusive are left out. Calls of active or inactive are those of the source. Calls follow the shape of the dose curve; as a rule, active = well fitted curve in the direction sought with a large enough effect; inconclusive = small, poorly fitted or top-dose-only effect, or another doubt; inactive = no such curve, though single readings can be large; an effect the other way counts as inactive or inconclusive. Residues, ends and D or L forms follow the SMILES beside them. *: point of attachment. Cbz = O=C(OCc1ccccc1)*

With `CC(C)C[C@@H](C=O)NC(=O)[C@H](CC(C)C)NC(=O)[C@H](CC(C)C)NC(=O)OCc1ccccc1` (Cbz-Leu-Leu-Leu-aldehyde), the Potency is 1170 nM (active) in assay [1]; 1040 nM (active) in [2]; 737 nM (active) in [3]; 1040 nM (active) in [4]; 585 nM (active) in assay [5]; 827 nM (active) in [6]. For the same compound, the Potency in assay [7] was 585 nM (active); in assay [8] it was 5850 nM (active); in assay [9], 2080 nM (active); in [10] it was 1170 nM (active); in assay [11], 657 nM (active); in assay [12], 1650 nM (active). For the same compound, the Potency is 3290 nM (active) in [13], 1470 nM (active) in assay [14], 928 nM (active) in [15] and 833 nM (active) in [16].

Take `CCC(C(=O)O)C1CCC(C)C(C(C)C(O)C(C)C(=O)C(CC)C2OC3(C=CC(O)[C@@]4(CC[C@](C)(C5CC[C@@](O)(CC)C(C)O5)O4)O3)C(C)CC2C)O1` (some centres not stated): the Potency in assay [1] was 3690 nM (active); in assay [2], 1170 nM (active); in assay [3] it was 3290 nM (active); in [9], 7370 nM (active); in assay [10], 1470 nM (active); in assay [13], 18500 nM (active). Further, the Potency in assay [15] is 369 nM (active); in assay [16] it was 5900 nM (active). Moreover, the Potency entry in assay [5], in assay [6] and in [7] was “inactive” each time.

As for `COc1ccc2c(c1OC)C(=O)OC2[C@H]1c2c(cc3c(c2OC)OCO3)CCN1C` (some centres not stated), the Potency result in assay [1], in assay [2], in assay [4], in assay [5], in assay [8] and in [9] was “inactive” each time. In addition, the Potency result in assay [11], in assay [12], in assay [14], in assay [15] and in assay [16] was “inactive” throughout. Also, the Potency in assay [6] is 2930 nM (active).

On to `COc1cccc2c1C(=O)c1c(O)c3c(c(O)c1C2=O)C[C@@](O)(C(=O)CO)C[C@@H]3O[C@H]1C[C@H](N)[C@@H](O)[C@H](C)O1`, for which the Potency is 585 nM (active) in assay [1]; 165 nM (active) in assay [2]; 1470 nM (active) in assay [3]; 737 nM (active) in assay [4]; 117 nM (active) in [5]; 131 nM (active) in assay [6]. The Potency was 293 nM (active) in [10]; 3290 nM (active) in assay [11]; 585 nM (active) in assay [12]; 293 nM (active) in [14]; 1470 nM (active) in assay [15]; 332 nM (active) in assay [16].

Turning to `CCOC(=O)C1=C(C)NC(=S)NC1c1cccc(O)c1` (configuration not stated), the Potency result in [1], in assay [2], in assay [17], in assay [7], in assay [8] and in assay [12] was “inactive” in each case. In addition, the Potency entry in assay [16] is “inactive”. Also, the Potency in [6] is 3690 nM (active); in assay [9], 20800 nM (active).

In the case of `CCS(=O)(=O)Nc1ccc2[nH]c(O)c(C(=Nc3ccc(CN4CCCCC4)cc3)c3ccccc3)c2c1`, the Potency in assay [1] was 18500 nM (active); in [2], 185 nM (active); in assay [3], 16500 nM (active); in [4], 14700 nM (active); in assay [5] it was 16500 nM (active); in assay [6], 41.4 nM (active). The Potency in [7] is 329 nM (active); in [9], 522 nM (active); in [10], 522 nM (active); in assay [11], 737 nM (active); in [12], 4650 nM (active); in [13], 1650 nM (active). Also, the Potency is 737 nM (active) in assay [14], 5220 nM (active) in assay [15] and 332 nM (active) in assay [16].

On to `C=CC(=O)Nc1cccc(Nc2nc(NC3CCC(N(C)C)CC3)nc3c2ncn3C(C)C)c1` (configuration not stated), for which the Potency in assay [1] was 1170 nM (active); in assay [2] it was 827 nM (active); in [3], 3290 nM (active); in assay [4], 4650 nM (active); in assay [5] it was 827 nM (active); in assay [6], 657 nM (active). Besides, the Potency in [7] is 3690 nM (active); in [9], 5220 nM (active); in assay [10], 414 nM (active); in [11] it was 737 nM (active); in assay [12], 657 nM (active); in [14] it was 1650 nM (active). Further, the Potency in assay [15] was 2080 nM (active); in [16], 2960 nM (active). In addition, in assay [8], the Potency entry was “inactive”.

For `C=CCNC1=C2C[C@@H](C)C[C@H](OC)[C@@H](O)[C@@H](C)C=C(C)[C@H](OC(N)=O)[C@@H](OC)C=CC=C(C)C(=O)NC(=CC1=O)C2=O`, the Potency result in assay [1] was “inactive”. Besides, the Potency in assay [2] was 4650 nM (active); in assay [3], 4650 nM (active); in assay [4], 165 nM (active); in assay [5], 92.8 nM (active); in assay [6], 522 nM (active); in assay [7] it was 2610 nM (active). For the same compound, the Potency was 414 nM (active) in assay [9]; 737 nM (active) in [10]; 131 nM (active) in assay [11]; 585 nM (active) in [12]; 4140 nM (active) in [13]; 11700 nM (active) in assay [15]. Moreover, the Potency in assay [16] was 1870 nM (active).

As for `CC(=O)NCC(=O)N1[C@H]2CC[C@H]1c1cc(Nc3ncc(C(F)(F)F)c(NC4CCC4)n3)ccc12`, the Potency was 16500 nM (active) in assay [1]; 1470 nM (active) in [2]; 5850 nM (active) in assay [4]; 11700 nM (active) in assay [5]; 46.5 nM (active) in assay [6]; 233 nM (active) in assay [7]. For the same compound, the Potency in [9] is 1850 nM (active); in assay [10], 1310 nM (active); in assay [11], 13100 nM (active); in assay [12], 2930 nM (active); in [13] it was 3690 nM (active); in assay [14], 585 nM (active). Besides, the Potency in [15] was 2610 nM (active); in assay [16], 2090 nM (active).

With `CCC(C=C[C@@H]1OC(=O)C=C[C@H]1C)=C[C@H](C)CC=CC(C)=C[C@@H](C)C(=O)[C@@H](C)[C@H](O)[C@@H](C)CC(C)=CC(=O)O`, the Potency was 16.1 nM (active) in assay [1]; 5.1 nM (active) in [2]; 12.8 nM (active) in assay [3]; 5.7 nM (active) in assay [5]; 14.4 nM (active) in assay [6]; 9.1 nM (active) in assay [9]. Also, the Potency in assay [10] was 12.8 nM (active); in assay [11], 12.8 nM (active); in assay [12], 9.1 nM (active); in assay [15], 16.1 nM (active).

With `CC(C(C)N1CC(=O)NC(=O)C1)N1CC(=O)NC(=O)C1` (configuration not stated), the Potency result in [1], in assay [2], in assay [3], in [8], in [9] and in [10] was “inactive” throughout. Further, the Potency result in assay [11], in assay [12], in assay [14], in assay [15] and in assay [16] was “inactive” in each case. Also, the figures for the Potency in assay [5], in [6] and in assay [7] were 9270 nM (active), 4140 nM (active) and 5220 nM (active), respectively.

Values taken from PubChem BioAssay (NCATS).
